Assay outcomes deposited in PubChem by several laboratories.
Wee1 degr inh – human Wee1 degradation inhibition, primary screen. P30291. HeLa Luc-Wee1K328M stability, luciferase luminescence; 100% = proteasome inhibitor MG132 effect. reporter increase, % at 5 µM. hit rate 1.2% among 220,000. AID 1321;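 active = activation above the mean of all tested compounds plus 3 SD, set per screening run, cut at about 8.8% in these data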;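 note: cells exposed to compound for 20 h before luminescence read; 0% = DMSO alone and 100% = MG132 at 30 µM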
Target sequence (P30291 whole entry K328M): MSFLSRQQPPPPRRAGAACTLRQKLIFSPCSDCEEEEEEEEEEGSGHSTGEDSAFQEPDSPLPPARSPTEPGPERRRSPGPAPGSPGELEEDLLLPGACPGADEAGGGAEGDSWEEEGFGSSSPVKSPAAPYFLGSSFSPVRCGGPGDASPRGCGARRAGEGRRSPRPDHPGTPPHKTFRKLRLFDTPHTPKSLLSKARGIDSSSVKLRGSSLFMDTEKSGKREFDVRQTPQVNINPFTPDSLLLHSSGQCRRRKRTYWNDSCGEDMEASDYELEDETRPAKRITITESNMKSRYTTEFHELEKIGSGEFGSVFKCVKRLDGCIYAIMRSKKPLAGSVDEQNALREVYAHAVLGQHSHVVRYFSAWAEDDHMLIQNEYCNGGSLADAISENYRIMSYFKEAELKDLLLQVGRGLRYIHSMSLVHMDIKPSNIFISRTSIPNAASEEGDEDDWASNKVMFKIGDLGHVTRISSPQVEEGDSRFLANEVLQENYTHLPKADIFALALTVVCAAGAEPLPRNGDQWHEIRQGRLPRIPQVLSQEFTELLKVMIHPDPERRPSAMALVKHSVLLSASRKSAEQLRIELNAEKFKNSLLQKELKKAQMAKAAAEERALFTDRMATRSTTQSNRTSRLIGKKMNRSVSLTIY
HSV augment – HSV replication enhancement | HSV replication augmentation in cells, fold increase | maximum fold increase | hit rate 0.005% among 220,000; in the data active = maximum fold increase above about 1.5; tested in PC3 cells
V-ATPase pHluor – yeast V-ATPase proton transport regulation by pHLuorin. S. cerevisiae, pHLuorin cytosolic pH fluorescence. response, % at 10 µM. hit rate 0.37% among 350,000; in the data active = response mostly above about 7.3%, no sharp cut-off; inactive = mostly below about 5.4%; note: actives read high
L929 necroptosis – blocks zVAD induced death of L929 cells. viability rescue, % at 10 µM. L929 zVAD necroptosis rescue, ATP luminescence, 24 h; with zVAD 60 µM. AID 1377. hit rate 0.38% among 220,000;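 active = activation, scaled between plate controls, above about 75%, limit read from the data; inactive = activation under that limit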;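 note: 0% = zVAD with DMSO and 100% = DMSO alone without zVAD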
TNF necrop inh – TNF-alpha cell death inhibition in Jurkat FADD-/- cells; Jurkat FADD-/- TNF necroptosis rescue, ATP luminescence, 24 h; 0 = TNF only, 100 = no-TNF cells; activation (protection from cell death), % at 10 µM; hit rate 0.068% among 220,000; AID 463075;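 active = activation, meaning protection from cell death, of at least 50% relative to plate controls; inactive = activation below 50%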;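 note: necroptosis triggered by 40 ng/mL TNF-alpha added together with compound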
Wee1 degr conf – human Wee1 degradation inhibition, confirmation. shares compounds with Wee1 degr inh. HeLa Luc-Wee1K328M degradation, luminescence; vehicle 0%, proteasome-blocked wells 100%. activation, % at 5 µM. hit rate 4% among 1,100. AID 1410; in the data active = activation above about 8.9%
An asterisk follows results filed as active. Sampled rows, rich in hits. Any-hit rate of the full collection: about 1.4%.

What do the screens show for `O=C1c2ccccc2NC(c2ccccc2)N1Cc1ccco1` (stereo not drawn)?
Wee1 degr inh: 15*; V-ATPase pHluor: 3; L929 necroptosis: 0; TNF necrop inh: 0; Wee1 degr conf: 0

What do the screens show for `O=[N+]([O-])c1ccc(/C=C/c2ccncc2)cc1`?
Wee1 degr inh: 18*; HSV augment: inactive; V-ATPase pHluor: 2; L929 necroptosis: -1; TNF necrop inh: -6; Wee1 degr conf: -1

Results for Cc1ccc(Oc2ccc(OCC(=O)NC(CC(C)C)C(=O)O)cc2)cc1 (stereo not drawn) ?
Wee1 degr inh: 14*; HSV augment: inactive; V-ATPase pHluor: -2; L929 necroptosis: -1; TNF necrop inh: 0; Wee1 degr conf: 2

How did COc1ccccc1C(=O)NCC(=O)NCCC(c1ccccc1)c1ccccc1 do in these assays?
V-ATPase pHluor: -1

What do the screens show for `CCCCOC(=O)CCc1c(C)n[nH]c1C`?
Wee1 degr inh: 12*; HSV augment: inactive; V-ATPase pHluor: 1; L929 necroptosis: 1; TNF necrop inh: 3; Wee1 degr conf: 2

How did Cc1ccc(-c2nc(=S)c3c(n2Cc2cccnc2)CC(C)(C)OC3)cc1 do in these assays?
Wee1 degr inh: -1; HSV augment: inactive; V-ATPase pHluor: 2; L929 necroptosis: -1; TNF necrop inh: 1

What do the screens show for `Cc1cc(C(=O)N/N=C/c2cccs2)no1`?
Wee1 degr inh: -4; HSV augment: inactive; V-ATPase pHluor: 1; L929 necroptosis: 0; TNF necrop inh: 2

Results for CCN(CCC(=O)Nc1cc([N+](=O)[O-])ccc1OC)Cc1ccccc1 ?
Wee1 degr inh: 13*; V-ATPase pHluor: -1; L929 necroptosis: 0; TNF necrop inh: 6; Wee1 degr conf: 3

Results for CCOc1ccc2nc(NC(=O)C3CCN(C(=O)c4ccco4)CC3)sc2c1 ?
V-ATPase pHluor: -2

How did COc1ccc(CNC(=O)CSC(=S)N2CCCC2)cc1 do in these assays?
V-ATPase pHluor: 0

Results for Cc1ccc2[nH]c(=O)c(CN(CCN3CCOCC3)C(=O)Nc3ccccc3F)cc2c1 ?
Wee1 degr inh: 1; HSV augment: inactive; V-ATPase pHluor: 0; L929 necroptosis: 0; TNF necrop inh: 0

What do the screens show for `CCOc1ccc(CN(C)C(=O)CCl)cc1`?
Wee1 degr inh: -3; HSV augment: inactive; V-ATPase pHluor: -4; L929 necroptosis: -1; TNF necrop inh: -13

What do the screens show for `CCOc1ccc(N(C)S(=O)(=O)c2cc(-c3cc(C)no3)ccc2CC)cc1`?
V-ATPase pHluor: 3

How did O=C(CSc1nnc(Cc2ccccc2)n1-c1ccccc1)NNC(=O)Cc1ccccc1 do in these assays?
Wee1 degr inh: 17*; HSV augment: inactive; L929 necroptosis: 0; TNF necrop inh: -1; Wee1 degr conf: -4

How did C/C(=N\NC(=O)c1nnn(-c2nonc2N)c1-c1ccc2c(c1)OCO2)c1cccs1 do in these assays?
V-ATPase pHluor: -4

What do the screens show for `O=C(CCc1nc2ccccc2c(=O)[nH]1)Nc1ccc(N2CCCCC2)cc1`?
Wee1 degr inh: 11*; HSV augment: inactive; V-ATPase pHluor: 1; L929 necroptosis: 1; TNF necrop inh: 1; Wee1 degr conf: 0

Results for Cc1cc(NCC(=O)Nc2ccc(C)c(S(=O)(=O)N3CCOCC3)c2)ccc1Br ?
V-ATPase pHluor: 0

Results for CCCCNc1c2c(nc3c(-c4ccccc4)c(C)nn13)CCC2 ?
Wee1 degr inh: 13*; HSV augment: inactive; V-ATPase pHluor: 0; L929 necroptosis: 0; TNF necrop inh: 1; Wee1 degr conf: 2

How did COc1ccc(CNCC(O)COc2cccc3c2OC(C)(C)C3)cc1 (stereo not drawn) do in these assays?
Wee1 degr inh: -4; HSV augment: inactive; V-ATPase pHluor: 9; L929 necroptosis: -2; TNF necrop inh: -1

Results for Cc1cccc(C)c1-n1c(SCC(=O)Nc2ccc(C(=O)O)cc2)nnc1-c1cccc(S(=O)(=O)N(C)C)c1 ?
Wee1 degr inh: 12*; HSV augment: inactive; V-ATPase pHluor: 1; L929 necroptosis: 1; TNF necrop inh: 0; Wee1 degr conf: -1

How did COc1cccc(N2C(=O)CC(NNc3nc4ccccc4s3)C2=O)c1 (stereo not drawn) do in these assays?
Wee1 degr inh: -3; HSV augment: inactive; V-ATPase pHluor: -1; L929 necroptosis: 1; TNF necrop inh: 1

How did CN1CCN(c2ncnc3c2cnn3-c2ccc(Cl)cc2)CC1 do in these assays?
Wee1 degr inh: 13*; HSV augment: inactive; V-ATPase pHluor: -1; L929 necroptosis: 1; TNF necrop inh: -3; Wee1 degr conf: -7

How did CCOC(=O)C(C)Sc1nc2c(c(=O)[nH]c(=O)n2C)n1C/C=C(/C)Cl (stereo not drawn) do in these assays?
Wee1 degr inh: 12*; HSV augment: inactive; V-ATPase pHluor: 1; L929 necroptosis: 0; TNF necrop inh: -2; Wee1 degr conf: -3

What do the screens show for `CC(C)CNC(=O)CN(C1CCCCC1)S(=O)(=O)c1ccccc1`?
Wee1 degr inh: 11*; HSV augment: inactive; V-ATPase pHluor: -1; L929 necroptosis: 2; TNF necrop inh: 0; Wee1 degr conf: -1

What do the screens show for `Nc1cccnc1-n1nc(C(F)(F)F)cc1C(F)(F)F`?
Wee1 degr inh: 0; HSV augment: inactive; V-ATPase pHluor: 1; L929 necroptosis: 2; TNF necrop inh: 1

What do the screens show for `Cc1ccc(CN2CCNC(=O)C2CC(=O)NC2CCCCCC2)o1` (stereo not drawn)?
Wee1 degr inh: -1; HSV augment: inactive; V-ATPase pHluor: -1; L929 necroptosis: -1; TNF necrop inh: 1

How did CSc1nccc(-c2sc(SC)c(C#N)c2-c2ccccc2)n1 do in these assays?
Wee1 degr inh: -2; HSV augment: inactive; V-ATPase pHluor: 6; L929 necroptosis: 0; TNF necrop inh: 2

Results for CCOc1ccccc1NC(=S)NCc1ccco1 ?
Wee1 degr inh: 12*; HSV augment: inactive; V-ATPase pHluor: 1; L929 necroptosis: -1; TNF necrop inh: -8; Wee1 degr conf: -1

Results for COc1ccc(N2CCN(C(=O)NCc3cccc(OC)c3)CC2)cc1 ?
V-ATPase pHluor: -3

Results for CCN1C[C@@H]2[C@@H]3C(=O)N(C)C(=O)[C@@H]3[C@](CC)(C1=O)N2C(=O)c1ccc(F)cc1 ?
V-ATPase pHluor: -1

What do the screens show for `CC(C)Cn1c(-c2ccc(C#N)cc2)nc2c1c(=O)[nH]c(=O)n2CC(C)C`?
Wee1 degr inh: 36*; HSV augment: inactive; V-ATPase pHluor: 1; L929 necroptosis: -1; TNF necrop inh: -1; Wee1 degr conf: 1

Results for COc1ccc(-c2nc3cc([N+](=O)[O-])ccc3o2)cc1 ?
Wee1 degr inh: 14*; HSV augment: inactive; V-ATPase pHluor: 0; L929 necroptosis: 0; TNF necrop inh: 0; Wee1 degr conf: 1

How did S=c1[nH]nc(-c2ccco2)n1/N=C/c1ccccc1Cl do in these assays?
Wee1 degr inh: -1; HSV augment: inactive; V-ATPase pHluor: -2; L929 necroptosis: 1; TNF necrop inh: 1

Results for CC(=O)c1sc(NC(=O)c2ccccc2F)nc1-c1ccccc1 ?
Wee1 degr inh: 14*; HSV augment: inactive; V-ATPase pHluor: -1; L929 necroptosis: 2; TNF necrop inh: 1; Wee1 degr conf: 2
